Our source for the activity change values is PubChem BioAssay AID743279 (National Center for Advancing Translational Sciences (NCATS), 2014).

Several values for one entry are separate records, joined by “and”; a condition that tells them apart may be missing. Equal values may be shown once. About 17,000 (4.7%) of roughly 360,000 compounds were called active. Not shown: some 5% with an inconclusive outcome. This is one part of a sample in which actives are shown more often than they occur. Rule as the data show it: active = activity change below about -50%; inconclusive = mostly about -30% to -49%; inactive = weaker than that.
% is scaled to controls: 0 for no effect and ±100 for the full control effect.

The nature of the assay: qHTS for Inhibitors of Inflammasome Signaling: IL-1-beta AlphaLISA Primary Screen. The settings on record: THP-1 LPS/ATP IL-1B secretion, 16 h; at 57.5 µM, stronger effect = lower value. The essentials:
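Secreted IL-1B measured by AlphaLISA bead assay after 16 h compound exposure of THP-1 cells; compounds (final up to 57.5 uM) added 1 h before LPS (250 ng/mL) and ATP (1.25 mM) stimulation; lower signal means less secretion.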
For `O=[N+]([O-])c1ccc(C=NN=Cc2ccc([N+](=O)[O-])cc2)cc1`, the activity change is -8.06% (inactive). With `CCOC(=O)C1C(C)C(C(C)(C)C)N(S(=O)(=O)c2ccc(C)cc2)C1c1ccccc1` (stereo unspecified) the figure was -15.7% (inactive); with `N#Cc1ccc(-c2ccc(Cl)cc2)nc1Oc1ccc(F)cc1`, 30% (inactive). With `Cc1cccc(CC(=O)N2CCN=C2SCc2ccc([N+](=O)[O-])cc2)c1` the figure was -73.1% (active); with `Cc1ccc(NC(=O)C(c2ccccc2)N2CCN(C(=O)c3ccco3)CC2)cc1` (stereo unspecified), 16.1% (inactive).

In the case of `O=C(Nc1nccs1)c1cc(S(=O)(=O)N2CCOCC2)c(Cl)cc1Cl`, the activity change is -105% (active).

For the molecule `CN1CCN(c2ccc(NC(=O)c3cc(Cl)c4c(c3)OCCO4)cc2)CC1`, the activity change is -19% (inactive). `Cc1nn(Cc2ccc(Cl)cc2)c(Cl)c1/C=N/NC(=O)c1cccnc1`: the activity change was -70.6% (active). `Cc1ccc2nc(N(CCN(C)C)C(=O)C3=COCCO3)sc2c1`: the activity change was -6.05% (inactive). Regarding `CC(=O)c1nc2ccccc2n1Cc1ccccc1`, the activity change was 24.8% (inactive).

In the case of `COc1ccc(NC(=O)CN(C)C(=O)CNC(=O)C2CCCCC2)cc1`, the activity change result was “inactive”.

With `CCOC(=O)Cc1csc(SCC(=O)Nc2ccc(C)cc2F)n1`, the activity change was 21% (inactive). With `O=C(Nc1cccc(S(=O)(=O)NC2=NCCC2)c1)C1CCCCC1`, the activity change is 23.8% (inactive). With `OC(CNCc1ccc(Cl)c(Cl)c1)c1ccccc1` (stereo unspecified) the figure was -69.4% (active). As for `O=C(C[n+]1ccc2c(c1)nnn2-c1ccccc1)c1ccc(Cl)cc1`, the activity change is -56.5% (active).

For `CC1(C)CC(=O)C=C(Nc2ccccc2)C1`, the activity change is -3.98% (inactive). As to `CCOC(=O)C(C(=O)c1ccccc1)C(c1ccccc1)c1nccc2ccccc12` (stereo unspecified), the activity change was 11.3% (inactive). With `COc1ccccc1CNC(=O)c1cc(-c2cc(Cl)ccc2C)n[nH]1` the figure was -16.3% (inactive); with `CCCCCCN1CCN(C2CN(Cc3cn(Cc4ccc(F)cc4)nn3)S(=O)(=O)C2)CC1` (stereo unspecified), 18.3% (inactive).

For the molecule `C[C@H]1CN([C@@H](C)CO)C(=O)CCCn2nncc2CO[C@@H]1CN(C)S(=O)(=O)c1cccc(C#N)c1`, the activity change is 22.7% (inactive). The result for `CC1(C(=O)NCC2CCOCC2)Cc2c(-c3cccc(C(N)=O)c3)ccnc2O1` (stereo unspecified) reads 40.9% (inactive). In the case of `Nc1ccccc1Sc1cc(Cl)nnc1Cl`, the activity change was 4.28% (inactive).

Consider `CN/C(=C\[N+](=O)[O-])NCCSCc1csc(CN(C)C)n1`, for which the activity change is 0.154% (inactive). `O=C(NCCc1cccc(F)c1)C1CC(O)CN1C(=O)Nc1ccccc1` (stereo unspecified): the activity change was 22.4% (inactive). Regarding `CC(C(=O)NCC1CCCCC1)N(C)Cc1cccc(Cl)c1` (stereo unspecified), the activity change is -16.9% (inactive). For `CCCC(C)n1[nH]c(=O)c2c(C)cc(C)nc21` (stereo unspecified), the activity change was -13.2% (inactive). The result for `Cc1ccc(C)c(S(=O)(=O)Nc2cc(C)on2)c1` reads -7.66% (inactive); that for `Cc1cccc(Oc2c([N+](=O)[O-])c(=O)n(C)c3ccccc23)c1`, -101% (active). With `O=C(NCC1CCCO1)c1cc2c([nH]c3ccccc32)c(-c2ccc(F)cc2)n1` (stereo unspecified) the figure was -10.2% (inactive); with `COC(=O)C[C@H]1C=C[C@H](NC(=O)c2ccc(F)cc2)[C@@H](CO)O1`, -9.5% (inactive). Consider `CCCC(O)(c1ccc(OC)cc1)C(CN(C)C)c1ccccc1` (stereo unspecified), for which the activity change was -9.06% (inactive).

For `COc1cc(OC)c(C(=O)NNC(=O)c2ccccc2-n2cccc2)cc1OC`, the activity change was 3.76% (inactive). With `CCOC(=O)CSc1nnc(CNc2ccc(F)cc2)o1` the figure was 3.99% (inactive); with `CCCCn1c(SCC(=O)NCC2CCCO2)nc2ccc(N3CCOCC3)cc2c1=O` (stereo unspecified), -7.71% (inactive). In the case of `O=C(Cc1cccc2ccccc12)NNC(=O)Nc1ccc(Cl)cc1`, the activity change was -50% (active). With `COc1ccc(C)cc1NC(=O)CSc1cccc[n+]1[O-]` the figure was 0.963% (inactive). With `COCC1CCCCN1C(=O)c1cc(COc2ccc(C)c(C)c2)on1` (stereo unspecified) the figure was 22.6% (inactive); with `CC(=O)O[C@]1(C(C)=O)CC[C@H]2[C@@H]3C=C(C)C4=CC(=O)CC[C@]4(C)[C@H]3CC[C@@]21C`, -10.2% (inactive). The result for `CCOc1ccc(S(=O)(=O)N2CCN(C(=O)c3oc4ccccc4c3C)CC2)cc1` reads -12.6% (inactive); that for `CC(=O)N1CCN(C(=O)c2cc(-c3ccc(C)o3)nc3ccccc23)CC1`, 23.1% (inactive). In the case of `NS(=O)(=O)c1ccc(CCNC(=S)Nc2ccc(S(N)(=O)=O)cc2)cc1`, the activity change was -3.65% (inactive).

Turning to `CC1(C)O[C@@H]2CC3C4C[C@H](F)C5=CC(=O)C=CC5(C)C4C(O)CC3(C)[C@]2(C(=O)CO)O1` (stereo partly specified), the activity change was -54.9% (active).

As for `COc1ccc(CCNC(=O)c2c(C)nn(-c3ccccc3)c2Cl)cc1`, the activity change is -6.31% (inactive). The result for `CC1(C)CC(N2CCN(C(c3ccccc3)c3ccccc3)CC2)=CC(=[N+]2CCCCC2)C1` reads -71.2% (active); that for `CCCCC(O)C1=C[N+](=O)CC=C1` (stereo unspecified), -4.88% (inactive); that for `CCN(CCCNC(=O)c1ccc2c(c1)NC(=O)CN2C)c1cccc(C)c1`, -98.2% (active). With `COc1ccc(-n2nc3c(N4CCC(C(=O)NCc5ccccc5)CC4)nnc(C)c3c2C)cc1` the figure was -9.21% (inactive); with `O=C1CSC(=S)N1/N=C/c1ccc(O)c([N+](=O)[O-])c1`, 23.5% (inactive). For the molecule `C[C@]12C=CC(=O)C=C1CC[C@@H]1[C@@H]2C(=O)C[C@@]2(C)[C@H]1CC[C@]2(O)C(=O)CO`, the activity change was -14.3% (inactive) and -7.83% (inactive). The result for `CC(C)c1csc(CN2CCC(CO)(Cc3ccccc3)CC2)n1` reads -21.7% (inactive); that for `CCCS(=O)(=O)C(=C1Nc2ccccc2N1)S(=O)(=O)CCC`, 3.44% (inactive). Consider `COc1ccc(NC(=O)CSc2nnnn2-c2cccc(OC)c2)cc1`, for which the activity change is -9.12% (inactive). Consider `CCOC(=O)c1oc2c(CN3CCN(C)CC3)c(O)ccc2c(=O)c1-c1ccc(Br)cc1`, for which the activity change was 2.61% (inactive). As for `COC(=O)c1c(NC(=O)CN2C(=O)NC(CCc3ccccc3)C2=O)sc2c1CCCCC2` (stereo unspecified), the activity change is -15.4% (inactive). `CC(C)(C)NC(=O)CN(Cc1cccs1)C(=O)CNS(=O)(=O)c1ccccc1`: the activity change is -55.8% (active). With `CSc1ncccc1C(=O)N1CCCC(Nc2ccc(F)c(F)c2)C1` (stereo unspecified) the figure was 43.2% (inactive). With `O=C(NCCS(=O)(=O)N1CCN(c2ccccc2)CC1)c1cc(=O)c2ccccc2o1` the figure was -1.79% (inactive); with `C#CCOCCOCCOCCNc1nc(N2CCN(C(=O)CCCCCCCCCCNC(=O)Cn3cc(CCCCCN)nn3)CC2)nc(N2CCN(C(=O)CCCCCCCCCCNC(=O)[C@H](CO)n3cc(CCCSC)nn3)CC2)n1`, -72.1% (active). The result for `C/C=C/C(=O)OCc1csc(CC(=O)Nc2ccccc2C)n1` reads 13.6% (inactive).

On to `COc1ccccc1Cc1c(-c2ccc(Cl)cc2)nc2c3ccccc3ccn12`, for which the activity change is 4.19% (inactive). With `CC(C)N(C(=O)[C@H]1C[C@H](CC(=O)NCCC2=CCCCC2)C(=O)N2CCc3c([nH]c4cc(CCC(=O)N(C)C)ccc34)[C@]12C)C(C)C` the figure was -51.9% (active); with `O=C(O)c1ccc([N+](=O)[O-])cc1Sc1ccsc1`, 4.28% (inactive). Take `COc1ccc(CCNC2=C(Cl)C(=O)N(Cc3ccccc3)C2=O)cc1OC`: the activity change is -67.7% (active).

Consider `CN(C)c1ccc(Nc2c3c4c(cccc4n(C)c2=O)C(=O)c2ccccc2-3)cc1`, for which the activity change was -11.1% (inactive). Turning to `Cc1nn(-c2ccc(F)cc2)c(Cl)c1/C=C(/CCC(=O)O)c1nc2ccccc2s1`, the activity change is 19.2% (inactive). Regarding `C[C@@H]1CN([C@H](C)CO)C(=O)c2cc(-c3ccc(F)cc3)cnc2O[C@H]1CN(C)C(=O)c1ccc(F)cc1`, the activity change is -10.1% (inactive). Regarding `O=C1C=CC(=O)N1c1ccc(N2CCCCC2)cc1`, the activity change is -102% (active). `Cc1nc(C(F)(F)F)ccc1C(=O)N1CCC1(C)C(=O)NS(=O)(=O)c1ccc(F)cc1F` (stereo unspecified): the activity change was 20.5% (inactive). The result for `C/C=C/c1ccc(OCCOc2ccc(C=O)cc2OC)c(OC)c1` reads 3.9% (inactive); that for `CCc1ccc([C@@H]2CC(=O)[C@@H]3CN(S(=O)(=O)c4ccc(C)cc4)[C@H](c4ccc(Cl)cc4)C[C@@H]3N2S(=O)(=O)c2ccc(C)cc2)cc1`, 9.82% (inactive); that for `COc1ccc2nc(C)cc(Nc3cccc(C(=O)O)c3)c2c1`, 10.8% (inactive). Regarding `O=C(NCCO)c1cccc(-c2cccc3nccn23)c1`, the activity change is 81.9% (inactive). `O=C(/C=C(O)/C=C/c1ccc(O)cc1)/C=C/c1ccc(O)cc1`: the activity change is -22.4% (inactive). With `CCOC(=O)/C=C/C(=O)OCC(=O)NC(c1ccccc1)c1ccccc1` the figure was -96.9% (active); with `CC(=O)Nc1cccc(-c2cc(NC=O)c3ncc(-c4ccc(F)c(Cl)c4)n3c2)c1`, 18.8% (inactive); with `CC(C)=CCc1ccc(O)c(=O)cc1C(C)C`, 1.89% (inactive). For `Cc1cnc(C(=O)OCc2c(C)cc(C(C)(C)C)cc2C)cn1`, the activity change is -4.05% (inactive). Consider `N#Cc1c(-c2ccc(F)cc2)nc(-c2ccccc2)[nH]c1=O`, for which the activity change is 8.84% (inactive). The result for `O=C(Nc1ccc(Br)cn1)c1ccc([N+](=O)[O-])cc1Cl` reads -6.95% (inactive); that for `NNC(=O)C1CCCn2c1nc1sc3c(c1c2=O)CCCC3` (stereo unspecified), 0% (inactive). As to `COc1cccc(-c2noc(C3CCCN(C(=O)c4ccc(F)cc4)C3)n2)c1` (stereo unspecified), the activity change is -17.2% (inactive). The result for `OC[C@@H]1CN(Cc2cccs2)C[C@H](n2cnc3c(Nc4ccccc4)ncnc32)O1` reads 8.21% (inactive); that for `Cn1cc(CN2CCC(C(O)CCc3ccccc3)CC2)c(-c2ccccc2F)n1` (stereo unspecified), -20.8% (inactive); that for `O=C1c2cccc3c([N+](=O)[O-])ccc(c23)C(=O)N1CC1CCCO1` (stereo unspecified), -98.7% (active). For the molecule `O=C1CCC/C=C/C[C@@H](CC(=O)N(CCO)Cc2ccccc2)C(=O)NC[C@H](c2ccccc2)O1`, the activity change was -15.8% (inactive).

For `CSc1ncnc2c1ncn2CC(=O)C1CCC2C3CCC4=CC(=O)CCC4(C)C3CCC12C` (stereo unspecified), the activity change is -64.8% (active).
